Holding throughout (design): scale not given: direction of the effect not stated beside the values
Experiment [1] concerns the target Protein translocase subunit SecA (Escherichia coli (strain K12)) (UniProt P10408). Kind of experiment: Assay to Identify E. coli SecA ATPase Inhibitors. The settings on record: 30 µM. It counts as functional.
For experiment [2], the target named is T1, Ubiquitin-activating enzyme e1, putative (Leishmania donovani (strain BPK282A1)) (UniProt E9BSI1).
T1 sequence (whole entry): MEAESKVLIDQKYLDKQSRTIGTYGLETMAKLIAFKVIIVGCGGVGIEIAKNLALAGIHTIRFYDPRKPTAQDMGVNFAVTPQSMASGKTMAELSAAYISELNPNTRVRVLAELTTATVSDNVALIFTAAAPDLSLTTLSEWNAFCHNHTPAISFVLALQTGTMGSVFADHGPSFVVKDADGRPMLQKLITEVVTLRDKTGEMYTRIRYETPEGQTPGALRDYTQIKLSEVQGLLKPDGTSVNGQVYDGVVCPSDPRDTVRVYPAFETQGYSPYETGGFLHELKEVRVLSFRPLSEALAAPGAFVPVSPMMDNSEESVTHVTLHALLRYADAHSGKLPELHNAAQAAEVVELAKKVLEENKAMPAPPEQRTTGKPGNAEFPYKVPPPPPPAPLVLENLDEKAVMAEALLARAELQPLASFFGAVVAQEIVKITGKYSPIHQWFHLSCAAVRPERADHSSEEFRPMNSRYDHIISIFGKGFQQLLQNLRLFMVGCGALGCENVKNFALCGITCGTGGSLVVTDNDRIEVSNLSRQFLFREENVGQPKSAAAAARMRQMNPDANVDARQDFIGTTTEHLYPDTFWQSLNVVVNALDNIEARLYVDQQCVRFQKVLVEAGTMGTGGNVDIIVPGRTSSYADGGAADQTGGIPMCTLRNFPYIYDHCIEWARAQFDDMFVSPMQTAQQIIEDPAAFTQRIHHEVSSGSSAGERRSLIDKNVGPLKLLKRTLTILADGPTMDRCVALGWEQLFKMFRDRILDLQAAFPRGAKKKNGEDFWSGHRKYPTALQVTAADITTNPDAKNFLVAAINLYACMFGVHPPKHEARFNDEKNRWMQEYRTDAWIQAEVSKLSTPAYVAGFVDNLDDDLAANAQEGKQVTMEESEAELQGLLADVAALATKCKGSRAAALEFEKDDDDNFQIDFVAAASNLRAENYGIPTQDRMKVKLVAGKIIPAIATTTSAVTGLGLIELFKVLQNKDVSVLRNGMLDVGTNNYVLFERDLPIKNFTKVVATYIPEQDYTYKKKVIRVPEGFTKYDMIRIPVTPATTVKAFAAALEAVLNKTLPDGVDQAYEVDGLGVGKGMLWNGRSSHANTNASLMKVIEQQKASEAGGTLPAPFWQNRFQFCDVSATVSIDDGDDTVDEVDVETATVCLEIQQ
Kind of experiment: Leishmania donovani Ubiquitin Activating Enzyme (LdE1). It is filed as functional. The settings on record: 30 µM.

The target in experiment [3] is AMP-activated protein kinase, AMPK (Homo sapiens) (UniProt P54646+O43741+P54619+Q9UGJ0+Q9Y478+Q13131+Q9UGI9). Briefly: AMP-dependent Kinase enzyme assay. An in vitro enzyme assay that detects ADP turnover that is directly proportional to AMPK activity. This uses naive AMPK that is activated during the assay with MK-8722. It is filed as functional. The following applies: 30 µM.

Experiment [4] has as its target Sialic acid-binding Ig-like lectin 9 (Homo sapiens) (UniProt Q9Y336). Briefly: Hs-Siglec9 ALPHAscreen SOP 20170721. The following applies: 10 µM.
The subject of experiment [5] is Trypanosoma cruzi. Briefly: Trypanosoma cruzi phosphomannomutase and mannose-1-phosphate guanylyltransferase assay. It is filed as functional. The settings on record: 10 µM.
The target in experiment [6] is T2, Arginase-2, mitochondrial (Homo sapiens) (UniProt P78540).
T2 sequence (whole entry): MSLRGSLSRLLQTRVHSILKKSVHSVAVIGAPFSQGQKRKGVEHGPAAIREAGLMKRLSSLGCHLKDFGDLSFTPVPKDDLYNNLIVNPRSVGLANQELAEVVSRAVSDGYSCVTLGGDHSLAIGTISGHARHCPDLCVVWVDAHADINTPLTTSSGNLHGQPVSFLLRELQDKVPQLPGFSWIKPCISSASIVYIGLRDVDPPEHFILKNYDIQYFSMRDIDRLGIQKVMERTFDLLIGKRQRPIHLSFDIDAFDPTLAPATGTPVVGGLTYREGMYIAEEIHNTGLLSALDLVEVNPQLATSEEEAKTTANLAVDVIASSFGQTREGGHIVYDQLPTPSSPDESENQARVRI
Kind of experiment: in vitro enzyme assay to detect the production of urea directly proportional to the activity of Arginase II. Note: in the data most compounds retested in dose-response had high values. It is filed as functional. The settings on record: 33.3 µM.

For experiment [7], the target named is T3, Proteasome subunit beta (Trypanosoma cruzi) (UniProt O96673).
T3 sequence (whole entry): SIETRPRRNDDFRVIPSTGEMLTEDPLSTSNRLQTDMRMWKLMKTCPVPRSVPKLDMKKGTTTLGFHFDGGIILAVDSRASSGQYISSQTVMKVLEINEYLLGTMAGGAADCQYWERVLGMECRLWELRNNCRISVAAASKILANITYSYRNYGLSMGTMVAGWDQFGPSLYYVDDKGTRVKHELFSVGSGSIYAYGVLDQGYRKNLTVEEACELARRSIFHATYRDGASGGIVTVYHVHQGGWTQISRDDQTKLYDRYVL
Briefly: Trypanosoma cruzi proteasome chymotrypsin-like activity (TcProtChymo) assay. Note: in the data most compounds retested in dose-response had high values. It counts as functional. The settings on record: 9.37 µM.

The species named for experiment [8] is Homo sapiens. Briefly: To identify inhibition of the IFN signalling (Jak-Stat) pathway via expression of an eGFP reporter gene under the control of an IFN-stimulated response element (ISRE) containing MxA promoter. It counts as functional. The following applies: 30 µM.
Experiment [9] concerns the target T4, Tyrosyl-tRNA synthetase, putative (Trypanosoma cruzi (strain CL Brener)) (UniProt Q4DSP6).
T4 sequence (whole entry): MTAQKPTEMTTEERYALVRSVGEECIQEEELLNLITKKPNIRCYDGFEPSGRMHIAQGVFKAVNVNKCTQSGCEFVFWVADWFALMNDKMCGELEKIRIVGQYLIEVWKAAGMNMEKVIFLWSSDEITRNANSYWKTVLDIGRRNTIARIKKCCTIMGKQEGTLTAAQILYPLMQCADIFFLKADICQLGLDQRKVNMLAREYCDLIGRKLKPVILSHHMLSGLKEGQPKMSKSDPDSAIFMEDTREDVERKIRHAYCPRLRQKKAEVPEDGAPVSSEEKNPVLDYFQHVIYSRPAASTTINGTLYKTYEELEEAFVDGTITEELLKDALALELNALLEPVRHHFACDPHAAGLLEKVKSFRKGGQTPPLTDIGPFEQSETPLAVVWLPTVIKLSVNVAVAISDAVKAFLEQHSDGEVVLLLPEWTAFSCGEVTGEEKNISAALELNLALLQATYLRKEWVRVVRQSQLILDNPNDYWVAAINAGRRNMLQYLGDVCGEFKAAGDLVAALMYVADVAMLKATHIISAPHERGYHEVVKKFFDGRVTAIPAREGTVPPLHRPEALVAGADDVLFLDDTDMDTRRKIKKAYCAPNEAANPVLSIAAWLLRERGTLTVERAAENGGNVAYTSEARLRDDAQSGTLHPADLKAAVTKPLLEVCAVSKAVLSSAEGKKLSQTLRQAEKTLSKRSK
Kind of experiment: Trypanosoma cruzi tyrosyl tRNA synthetase (TcYRS) _High Tyrosine SOP. Note: in the data most compounds retested in dose-response had high values. It counts as functional. The settings on record: 30 µM.

In experiment [10] the target is T4, Tyrosyl-tRNA synthetase, putative (Trypanosoma cruzi (strain CL Brener)). Kind of experiment: Trypanosoma cruzi tyrosyl tRNA synthetase (TcYRS) SOP. It is filed as functional. The settings on record: 30 µM.
The target in experiment [11] is Chromo domain-containing protein 1 (Saccharomyces cerevisiae (strain ATCC 204508 / S288c) (Baker's yeast)) (UniProt P32657). Briefly: ScCHD-1 Enzyme Inhibition Assay. Note: in the data most compounds retested in dose-response had high values. It is filed as functional. The following applies: 30 µM.

For some of these results: Measured potencies and affinities stand elsewhere.

Chain of Sialic acid-binding Ig-like lectin 9 (Homo sapiens) (Q9Y336 whole entry): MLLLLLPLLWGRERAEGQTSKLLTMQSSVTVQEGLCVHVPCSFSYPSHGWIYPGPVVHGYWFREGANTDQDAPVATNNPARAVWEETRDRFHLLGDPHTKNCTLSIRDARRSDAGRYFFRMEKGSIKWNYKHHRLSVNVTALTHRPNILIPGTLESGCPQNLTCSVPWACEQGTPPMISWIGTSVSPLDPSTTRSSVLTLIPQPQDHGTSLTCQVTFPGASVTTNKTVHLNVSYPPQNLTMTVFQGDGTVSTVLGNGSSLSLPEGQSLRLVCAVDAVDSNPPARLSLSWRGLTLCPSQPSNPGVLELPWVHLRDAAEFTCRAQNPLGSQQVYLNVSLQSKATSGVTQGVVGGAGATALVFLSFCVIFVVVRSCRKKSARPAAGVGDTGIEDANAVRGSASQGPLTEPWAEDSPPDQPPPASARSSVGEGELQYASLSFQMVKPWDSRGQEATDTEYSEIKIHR
Chain of Protein translocase subunit SecA (Escherichia coli (strain K12)) (P10408 whole entry): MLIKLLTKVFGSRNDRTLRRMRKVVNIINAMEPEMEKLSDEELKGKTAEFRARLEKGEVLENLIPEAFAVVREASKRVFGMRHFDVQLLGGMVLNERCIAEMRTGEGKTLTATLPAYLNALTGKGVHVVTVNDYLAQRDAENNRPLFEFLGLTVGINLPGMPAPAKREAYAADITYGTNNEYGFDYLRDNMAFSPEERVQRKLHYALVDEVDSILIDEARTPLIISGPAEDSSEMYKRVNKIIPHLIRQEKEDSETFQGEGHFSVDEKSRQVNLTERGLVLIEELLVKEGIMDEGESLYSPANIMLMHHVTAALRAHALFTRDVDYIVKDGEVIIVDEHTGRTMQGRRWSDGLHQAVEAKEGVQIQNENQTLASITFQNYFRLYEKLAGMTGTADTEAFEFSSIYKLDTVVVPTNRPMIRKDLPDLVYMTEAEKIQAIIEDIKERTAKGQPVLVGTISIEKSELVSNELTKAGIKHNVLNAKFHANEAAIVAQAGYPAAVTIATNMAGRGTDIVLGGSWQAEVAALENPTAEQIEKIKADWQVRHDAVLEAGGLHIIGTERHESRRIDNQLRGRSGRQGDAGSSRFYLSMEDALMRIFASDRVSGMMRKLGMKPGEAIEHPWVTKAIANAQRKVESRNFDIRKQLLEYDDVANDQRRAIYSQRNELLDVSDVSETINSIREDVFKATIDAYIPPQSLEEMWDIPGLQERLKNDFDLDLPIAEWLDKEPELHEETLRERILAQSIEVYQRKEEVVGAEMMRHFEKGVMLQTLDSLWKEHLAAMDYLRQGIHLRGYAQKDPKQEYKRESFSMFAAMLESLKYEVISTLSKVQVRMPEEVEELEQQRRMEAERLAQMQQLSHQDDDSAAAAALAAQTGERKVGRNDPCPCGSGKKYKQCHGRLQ
Chain of Chromo domain-containing protein 1 (Saccharomyces cerevisiae (strain ATCC 204508 / S288c) (Baker's yeast)) (P32657 whole entry, the tested form may be a part): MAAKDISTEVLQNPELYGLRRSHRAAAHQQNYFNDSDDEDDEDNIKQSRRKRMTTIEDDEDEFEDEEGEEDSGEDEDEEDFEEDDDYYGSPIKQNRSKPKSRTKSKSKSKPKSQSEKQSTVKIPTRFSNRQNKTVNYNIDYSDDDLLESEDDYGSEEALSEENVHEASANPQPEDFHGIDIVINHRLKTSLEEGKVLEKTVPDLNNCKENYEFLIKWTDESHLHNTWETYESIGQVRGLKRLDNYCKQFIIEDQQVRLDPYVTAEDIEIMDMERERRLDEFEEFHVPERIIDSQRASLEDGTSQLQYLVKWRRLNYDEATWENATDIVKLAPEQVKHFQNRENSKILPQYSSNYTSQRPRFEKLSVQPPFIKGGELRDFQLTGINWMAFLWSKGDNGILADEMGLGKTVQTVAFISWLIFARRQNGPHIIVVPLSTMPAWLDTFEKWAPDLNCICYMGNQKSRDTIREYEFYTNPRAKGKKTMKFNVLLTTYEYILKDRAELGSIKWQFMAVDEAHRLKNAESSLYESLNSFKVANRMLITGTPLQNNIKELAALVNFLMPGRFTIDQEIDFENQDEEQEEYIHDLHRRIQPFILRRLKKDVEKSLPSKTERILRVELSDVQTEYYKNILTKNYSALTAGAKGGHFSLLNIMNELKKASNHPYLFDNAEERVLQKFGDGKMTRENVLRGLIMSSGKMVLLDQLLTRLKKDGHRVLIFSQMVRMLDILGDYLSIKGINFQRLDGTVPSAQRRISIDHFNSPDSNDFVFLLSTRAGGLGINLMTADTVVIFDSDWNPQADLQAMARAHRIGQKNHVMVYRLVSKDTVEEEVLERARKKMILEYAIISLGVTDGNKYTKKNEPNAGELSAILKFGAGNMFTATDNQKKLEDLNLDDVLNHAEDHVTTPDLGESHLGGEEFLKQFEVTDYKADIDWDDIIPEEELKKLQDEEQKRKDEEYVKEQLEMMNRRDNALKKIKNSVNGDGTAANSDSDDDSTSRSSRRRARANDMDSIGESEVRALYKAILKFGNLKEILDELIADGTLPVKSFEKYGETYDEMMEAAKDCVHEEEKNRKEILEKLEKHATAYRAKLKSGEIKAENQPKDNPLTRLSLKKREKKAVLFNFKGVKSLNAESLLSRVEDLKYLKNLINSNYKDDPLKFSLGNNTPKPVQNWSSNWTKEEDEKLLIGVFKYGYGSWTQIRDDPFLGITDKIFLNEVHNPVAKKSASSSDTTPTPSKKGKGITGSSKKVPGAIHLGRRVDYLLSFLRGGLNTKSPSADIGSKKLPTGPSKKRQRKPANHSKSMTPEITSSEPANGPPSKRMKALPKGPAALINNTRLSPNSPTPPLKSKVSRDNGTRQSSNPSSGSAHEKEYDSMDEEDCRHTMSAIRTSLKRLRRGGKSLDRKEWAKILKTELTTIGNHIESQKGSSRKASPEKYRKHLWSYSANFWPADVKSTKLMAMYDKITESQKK

As for `O=C1CC(N(C(=O)c2ccc3[nH]c4c(c3c2)CCCC4)C2CC2)C(=O)N1` (stereo unspecified), the Percent Effect in experiment [1] is -1.37%; in experiment [2] it was 27.9%; in experiment [3] it was -6.86%; in [4], -8.64%; in experiment [5] it was 6.33%; in experiment [6], -3.8%. Also, the Percent Effect is 19.7% in [7]; -7.55% in experiment [8]; 7.39% in experiment [9]; 24.1% in experiment [10]; -8.05% in [11].
For `Cc1nc(C)c(C(=O)NCCNC(=O)Cc2ccccc2)s1`, the Percent Effect in experiment [1] is -3.47%; in experiment [2], 16.2%; in [3], -4.83%; in [4] it was 1.88%; in [5] it was -4.36%; in experiment [6], -2.4%. The Percent Effect was 16.7% in [7]; 11.2% in experiment [8]; 7.92% in experiment [9]; 18.3% in [10]; -2.99% in experiment [11].
For the compound `O=C(NCC1CCOC1)c1csc(-c2ccco2)n1` (stereo unspecified), the Percent Effect in experiment [1] is -2.71%; in experiment [2], 13%; in [3], -3.93%; in experiment [4] it was -0.826%; in [5] it was 5.24%; in experiment [6], -1.07%. For the same compound, the Percent Effect in experiment [7] is 13.8%; in experiment [8], 13.5%; in experiment [9], 7.77%; in experiment [10] it was 21.9%; in experiment [11], -8.51%.
As to `CC(c1cccnc1)N(C)Cc1csc(-c2ccccn2)n1` (stereo unspecified), the Percent Effect in [1] was -7.3%; in experiment [2] it was 5.48%; in [3], -12.1%; in [4], 19.7%; in [5], 6.66%; in [6], 3.64%. Also, the Percent Effect came to 5.86% in [7]; 8.26% in experiment [8]; 5.38% in experiment [9]; 15% in experiment [10]; 92.8% in [11].
With `O=C(CCc1cscn1)NS(=O)(=O)c1ccc2ccccc2c1`, the Percent Effect in experiment [1] was -4.59%; in experiment [2], 1.39%; in experiment [3] it was -10.1%; in experiment [4], 23.9%; in [5] it was 3.4%; in experiment [6], 4.42%. For the same compound, the Percent Effect is 0.877% in experiment [7]; 0.282% in experiment [8]; 8.42% in experiment [9]; 5.13% in [10]; -4.15% in experiment [11].
Take `CN(C)S(=O)(=O)N1CCC(Oc2ccc(C#N)cn2)CC1`: the Percent Effect in experiment [1] was -4.11%; in experiment [2] it was 5.2%; in [3], 0.734%; in experiment [4], 0.477%; in experiment [5], 3.25%; in experiment [6], -0.645%. Further, the Percent Effect in experiment [7] was 17.2%; in [8], 28%; in experiment [9] it was 5.29%; in experiment [10] it was 8.97%; in experiment [11] it was -8.98%.
On to `CC(C)(C)N1CC(C(=O)N2CCN(CCc3ccccc3)CC2)CC1=O` (stereo unspecified), for which the Percent Effect in experiment [1] was -1.55%; in experiment [2], 5.33%; in experiment [3], -2.2%; in [4] it was 1.39%; in experiment [5], -3.6%; in [6], 1.56%. Moreover, the Percent Effect is 17.1% in experiment [7]; 32.1% in experiment [8]; 4.92% in experiment [9]; 11.1% in [10]; -6.21% in [11].
For the compound `Cc1ccccc1CSc1nc(N)cc(N2CC[C@@H](O)C2)n1`, the Percent Effect is -5.3% in [1]; 16.2% in experiment [2]; -11.2% in experiment [3]; 22.8% in [4]; 7.33% in experiment [5]; -3.23% in experiment [6]. Besides, the Percent Effect was 11.4% in experiment [7]; 28.7% in experiment [8]; 20.4% in experiment [9]; 30.9% in experiment [10]; -7.45% in [11].
`Cc1ccc(C#N)c(N2CCC(c3nccn3CCN(C)C)CC2)n1`: the Percent Effect in experiment [1] is -4.49%; in experiment [2], 2.67%; in experiment [3], 1.54%; in experiment [4] it was 4.68%; in [5] it was -3.6%; in experiment [6], -2.08%. The Percent Effect in experiment [7] was 11.7%; in [8] it was 12.9%; in [9], 7.1%; in experiment [10], 11.1%; in experiment [11] it was -8.91%.
On to `CC(C)C(Sc1nnc(C2CC2)n1C1CC1)C(=O)NCc1cccnc1` (stereo unspecified), for which the Percent Effect in experiment [1] is 1.83%; in [2], -2.6%; in experiment [3] it was -2.77%; in experiment [4], 5.12%; in [5] it was 5.24%; in [6] it was -1.42%. Moreover, the Percent Effect in experiment [7] was 3.21%; in [8], -24.2%; in experiment [9], 5.83%; in [10] it was 12.2%; in experiment [11], -8.74%.
On to `Cc1cc(N2CCCN(C(=O)Cc3ccc(O)c(Cl)c3)CC2)ccn1`, for which the Percent Effect in experiment [1] was -3.42%; in experiment [2] it was 13.7%; in experiment [3] it was -3.37%; in [4], 6.51%; in [5] it was 2.18%; in experiment [6] it was 0.399%. The Percent Effect in experiment [7] was 22.2%; in experiment [8], -10.9%; in experiment [9], 8.33%; in experiment [10], 18.5%; in experiment [11], -1.79%.

(Values after ChEMBL document CHEMBL3988442, “University of Dundee, Small-Polar-MMV Screening Library” (2021).)
